# Laboratory results as given in PubChem BioAssay (NCATS).
# Inconclusive results are not listed. Values without a mark were called inactive. Calls of active or inactive are those of the source. Calls come from the whole dose curve; as a rule, active = well fitted cell-killing curve with a large enough effect; inconclusive = small, poorly fitted or top-dose-only effect; inactive = flat fitted curve, though single readings scatter.
# Assay: Cell Viability - NIH 3T3 (AID 541); note: nearly all actives have a fitted effect of over 25% in size;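 for activity change, negative = cytotoxicity: plate controls were DMSO alone for no effect and tamoxifen positive control for full effect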
# Conditions: NIH 3T3 cell viability, qHTS; activity change, negative = cytotoxicity: at 92.2 µM (top of the series)
# From the text: NIH Chemical Genomics Center [NCGC]
# NIH Molecular Libraries Screening Centers Network [MLSCN]
# National Institutes of Environmental Health Sciences [NIEHS]
# National Toxicology Program [NTP]
# We have developed a 1536-well cell-based assay for quantitative high throughput screening (qHTS) against a number of cell lines to determine in vitro cytotoxicity of small molecules. This particular assay uses the NIH 3T3 fibroblast cell line which is established from NIH Swiss mouse embryo.
# NCGC Assay Protocol Summary:
# The CellTiter-Glo luminescent cell viability assay (Promega) is a homogeneous method to measure the number of viable cells in culture. The end point readout of this assay is based on quantitation of intracellular ATP, an indicator of metabolic activity, using the luciferase reaction. Luciferase catalyzes the oxidation of beetle Luciferin to oxyluciferin and light in the presence of ATP. The luminescent signal is proportional to amount of ATP present.
# Using the CellTiter-Glo luminescent cell viability assay, the amount of cellular ATP was measured in the NIH 3T3 cell line with complete culture medium following compound treatment for 40 hours. The assay was performed in opaque white Kalypsys 1536-well plates. In the screen, tamoxifen and doxorubicin were used as positive controls. Library compounds were measured for their ability to cause acute toxicity in the cell line, as reflected by a decrease in intracellular ATP levels, in a concentration-dependent manner. […] AC50 values were determined from concentration-response data modeled with the standard Hill equation.
# qHTS protocol for CellTiter Glo NIH 3T3 cellular assay
# [Step] [Parameter] [Value] [Description]
# 1. Reagent; 5 uL; 1000 NIH 3T3 cells/well
# 2. Time; 5 hr; 37 °C incubation
# 4. Controls; 23 nL; Tamoxifen 0.34 uM to 100 uM & Doxorubicin 0.02 nM to 100 uM
# 5. Time; 40 hr; 37 °C incubation
# 6. Reagent; 5 uL; CellTiter Glo reagent
# 7. Time; 20 min; Room Temperature
# 8. Detection; Luminescence; Viewlux plate reader
# Keywords: cell viability, cytotoxicity, NIH 3T3 cell line, luminescence, NTPHTS, NTPHTS_NCGC, NIEHS, EPA, DSSTox, MLSMR, MLSCN, NIH Roadmap, qHTS, NCGC
# Potency is the fitted concentration of half-maximal effect.
SMILES,"activity change, negative = cytotoxicity",Potency
Brc1ccc(-c2ccccc2)cc1,-9.21%,
O=[N+]([O-])c1cccc(I)c1,-7.89%,
CC(C)S,-8.42%,
COc1ccc([N+](=O)[O-])cc1N,-29.6%,
C=CC1CO1 (stereo not given),-8.56%,
CCCCCCCCOc1ccc(C(=O)O)cc1,-11.5%,
Clc1nc2ccccc2nc1Cl,-143% (active),
c1ccc(COCc2ccccc2)cc1,-5.87%,
O=Nc1ccc(Nc2ccccc2)cc1,,31.6 µM (active)
O=C(O)c1ccc([N+](=O)[O-])cc1,3.22%,
Nc1cnn([C@@H]2O[C@H](CO)[C@@H](O)[C@H]2O)c(=O)n1,4.75%,
c1ccc(SCCSc2ccccc2)cc1,-5.55%,
Cc1ccc(C(=O)O)cc1[N+](=O)[O-],-13.4%,
Nc1ccccc1O,-130% (active),
CC(=O)CC(=O)Nc1ccccc1,-3.89%,
c1ccncc1,-13.1%,
c1cc2c3c(c1)ccc1cccc(c13)C2,-13.2%,
CCCCNCC,-8.38%,
CCN(CC)c1ccc(N)cc1,-96.6% (active),
c1ccc(CSCc2ccccc2)cc1,-18.8%,

SMILES,"activity change, negative = cytotoxicity",Potency
CCC(Cl)CC(Cl)C(Cl)C(Cl)C(Cl)C(C)Cl (stereo not given),-16.5%,
CCOc1ccc2nc(N)sc2c1,-15.3%,
O=C=Nc1ccc(Cl)c(Cl)c1,-122% (active),
C=CC(=O)CC,-11.9%,
Oc1c(Cl)cc(Cl)c(Cl)c1Cl,-2.17%,
C1CCCNCC1,-12.5%,
CCCCC(CC)COCCCN (stereo not given),-23.1%,
O=C(Cl)c1ccc([N+](=O)[O-])cc1,-20%,
O=[N+]([O-])c1ccccc1Nc1ccccc1,-20.1%,
CC(CCC(=O)O)(c1ccc(O)cc1)c1ccc(O)cc1,-7.14%,
Oc1cc2c(cc1O)[C@H]1c3ccc(O)c(O)c3OC[C@@]1(O)C2,-89.3% (active),
C/C=C/C=C/C=O,-142% (active),
c1c[nH]cn1,-10%,
CC(C)OCC1CO1 (stereo not given),-16.9%,
c1ccc(Nc2cccc3ccccc23)cc1,-22.5%,
C=CC(C)(O)CCCC(C)CCCC(C)CCCC(C)C (stereo not given),-10.5%,
Brc1cc(Br)c(Oc2cc(Br)c(Br)cc2Br)cc1Br,-6.22%,
C=C(C#N)C(=O)OCC,-117% (active),
c1ccc2c(c1)ccc1ccccc12,-132% (active),
CC(=O)c1ccc(Cl)c(Cl)c1Cl,-14.4%,
